# Source: PubChem BioAssay (NCI)
# Values joined by “and” are separate entries in the source; they are usually repeats but may differ in a detail not shown here. Identical values can stand only once. Compounds without any hit were thinned out: in the full panel of roughly 83,000, 20% have a hit.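 How to read the values: 0–100, growth inhibition (40 = 60% inhibited); 0, no net growth; -100 to 0, cell death (-40 = 40% of starting cells died; -100 = all dead).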 A number with no mark means an inactive call. Active and inactive are the calls of the source. How the source made its calls: active means growth percent below 10; inactive means the rest.
# Tests used:
# Test in all cases: NCI-60 one-dose screen, 48 h (100 = growth as untreated, 0 = no growth, -100 = all killed)
# NCI/ADR-RES ovarian = test system: NCI/ADR-RES ovarian
# T-47D breast = test system: T-47D breast
# BT-549 breast = test system: BT-549 breast
# MDA-MB-435 melanoma = test system: MDA-MB-435 melanoma
# SW-620 colon = test system: SW-620 colon
# MCF7 breast = test system: MCF7 breast
# HCT-116 colon = test system: HCT-116 colon
# HCC-2998 colon = test system: HCC-2998 colon
# KM12 colon = test system: KM12 colon
compound,measurement,setting,value
C[C@]12CC[C@H]3[C@@H](CC=C4c5nc(-c6ccc(Br)cc6)sc5CC[C@@]43C)[C@@H]1CC[C@@H]2O,growth,NCI/ADR-RES ovarian; 10 µM unless noted,99.5%
same,growth,T-47D breast; 10 µM unless noted,92.6%
same,growth,BT-549 breast; 10 µM unless noted,82.8%
same,growth,MDA-MB-435 melanoma; 10 µM unless noted,96.1%
same,growth,SW-620 colon; 10 µM unless noted,108%
same,growth,MCF7 breast; 10 µM unless noted,87.2%
same,growth,HCT-116 colon; 10 µM unless noted,84.9%
same,growth,HCC-2998 colon; 10 µM unless noted,110%
same,growth,KM12 colon; 10 µM unless noted,102%
O=[N+]([O-])c1cc(Br)c(O)c(Br)c1,growth,NCI/ADR-RES ovarian; 10 µM unless noted,104%
same,growth,T-47D breast; 10 µM unless noted,115%
same,growth,BT-549 breast; 10 µM unless noted,121%
same,growth,MDA-MB-435 melanoma; 10 µM unless noted,111%
same,growth,SW-620 colon; 10 µM unless noted,108%
same,growth,MCF7 breast; 10 µM unless noted,94.3%
same,growth,HCT-116 colon; 10 µM unless noted,97.3%
same,growth,HCC-2998 colon; 10 µM unless noted,96.1%
CC[C@@H](C)C(=O)O[C@H]1[C@H](O)[C@H]2[C@@H](CN3C[C@@H](C)CC[C@H]3[C@@]2(C)O)[C@@H]2C[C@]34O[C@]5(O)[C@@H](OC(=O)[C@@](C)(O)CC)CC[C@@]3(C)[C@@H]5[C@@H](OC(C)=O)[C@@H](OC(C)=O)[C@H]4[C@@]21O,growth,NCI/ADR-RES ovarian; 10 µM unless noted,104%
same,growth,T-47D breast; 10 µM unless noted,97.3%
same,growth,BT-549 breast; 10 µM unless noted,99.7%
same,growth,MDA-MB-435 melanoma; 10 µM unless noted,115%
same,growth,SW-620 colon; 10 µM unless noted,95.2%
same,growth,MCF7 breast; 10 µM unless noted,98.4%
same,growth,HCT-116 colon; 10 µM unless noted,98.1%
same,growth,HCC-2998 colon; 10 µM unless noted,87.9%
same,growth,KM12 colon; 10 µM unless noted,100%
CC[C@H](C)[C@H](NC(=O)c1cnccn1)C(=O)N(C)[C@H](C[C@@H](OC(C)=O)c1nc(C(=O)N[C@@H](Cc2ccccc2)C[C@H](C)C(=O)OC)cs1)C(C)C,growth,NCI/ADR-RES ovarian; 10 µM unless noted,14.4%
same,growth,T-47D breast; 10 µM unless noted,61.2%
same,growth,BT-549 breast; 10 µM unless noted,-7.25% (active)
same,growth,MDA-MB-435 melanoma; 10 µM unless noted,-37.6% (active)
same,growth,SW-620 colon; 10 µM unless noted,23.6%
same,growth,MCF7 breast; 10 µM unless noted,15.5%
same,growth,HCT-116 colon; 10 µM unless noted,-9.21% (active)
same,growth,HCC-2998 colon; 10 µM unless noted,22.3%
same,growth,KM12 colon; 10 µM unless noted,3.34% (active)
O=C1CN2CCC1CC2,growth,NCI/ADR-RES ovarian; 10 µM unless noted,113%
same,growth,T-47D breast; 10 µM unless noted,91.1%
same,growth,BT-549 breast; 10 µM unless noted,94.5%
same,growth,MDA-MB-435 melanoma; 10 µM unless noted,102%
same,growth,SW-620 colon; 10 µM unless noted,106%
same,growth,MCF7 breast; 10 µM unless noted,103%
same,growth,HCT-116 colon; 10 µM unless noted,100%
same,growth,HCC-2998 colon; 10 µM unless noted,124%
same,growth,KM12 colon; 10 µM unless noted,102%
CC1(C)S[C@H]2CC[C@H]3OC(=O)[C@@H]1N23,growth,NCI/ADR-RES ovarian; 10 µM unless noted,93.8%
same,growth,T-47D breast; 10 µM unless noted,104%
same,growth,BT-549 breast; 10 µM unless noted,85.3%
same,growth,MDA-MB-435 melanoma; 10 µM unless noted,93.3%
same,growth,SW-620 colon; 10 µM unless noted,113%
same,growth,MCF7 breast; 10 µM unless noted,103%
same,growth,HCT-116 colon; 10 µM unless noted,103%
same,growth,HCC-2998 colon; 10 µM unless noted,97.7%
same,growth,KM12 colon; 10 µM unless noted,111%
O=NN(c1ccccc1)c1ccccc1,growth,NCI/ADR-RES ovarian; 10 µM unless noted,100%
same,growth,T-47D breast; 10 µM unless noted,107%
same,growth,BT-549 breast; 10 µM unless noted,122%
same,growth,MDA-MB-435 melanoma; 10 µM unless noted,105%
same,growth,SW-620 colon; 10 µM unless noted,102%
same,growth,MCF7 breast; 10 µM unless noted,99.8%
same,growth,HCT-116 colon; 10 µM unless noted,95.4%
same,growth,HCC-2998 colon; 10 µM unless noted,101%
same,growth,KM12 colon; 10 µM unless noted,102%
CCCn1cc2c3c(cccc31)[C@H]1C[C@@H](C)CN(C)[C@@H]1C2,growth,NCI/ADR-RES ovarian; 10 µM unless noted,78.8%
same,growth,T-47D breast; 10 µM unless noted,72.6%
same,growth,BT-549 breast; 10 µM unless noted,89%
same,growth,MDA-MB-435 melanoma; 10 µM unless noted,112%
same,growth,SW-620 colon; 10 µM unless noted,90.1%
same,growth,MCF7 breast; 10 µM unless noted,85%
same,growth,HCT-116 colon; 10 µM unless noted,53%
same,growth,HCC-2998 colon; 10 µM unless noted,95.7%
same,growth,KM12 colon; 10 µM unless noted,97.6%
C[C@]12CCc3sc(Nc4ccc(F)cc4F)nc3C1=CC[C@@H]1[C@@H]2CC[C@]2(C)C(=O)CC[C@@H]12,growth,NCI/ADR-RES ovarian; 10 µM unless noted,67.6%
same,growth,T-47D breast; 10 µM unless noted,48.9%
same,growth,BT-549 breast; 10 µM unless noted,59.6%
same,growth,MDA-MB-435 melanoma; 10 µM unless noted,51.5%
same,growth,SW-620 colon; 10 µM unless noted,7.16% (active)
same,growth,MCF7 breast; 10 µM unless noted,14.6%
same,growth,HCT-116 colon; 10 µM unless noted,-23.3% (active)
same,growth,HCC-2998 colon; 10 µM unless noted,71.6%
same,growth,KM12 colon; 10 µM unless noted,57.1%
C[C@]12CCC3[C@@H](C[C@@H]4SC(Nc5ccccc5)=N[C@@]45CC(=O)CC[C@]35C)[C@@H]1CCC2=O (stereo partly specified),growth,NCI/ADR-RES ovarian; 10 µM unless noted,9.86% (active)
same,growth,T-47D breast; 10 µM unless noted,-27.4% (active)
same,growth,BT-549 breast; 10 µM unless noted,-19.9% (active)
same,growth,MDA-MB-435 melanoma; 10 µM unless noted,1.11% (active)
same,growth,SW-620 colon; 10 µM unless noted,-17.9% (active)
same,growth,MCF7 breast; 10 µM unless noted,15.4%
same,growth,HCT-116 colon; 10 µM unless noted,-85.5% (active)
same,growth,HCC-2998 colon; 10 µM unless noted,-32.7% (active)
same,growth,KM12 colon; 10 µM unless noted,23.2%
O=C(O)CCCc1ccc(N(CCCl)CCCl)cc1,growth,NCI/ADR-RES ovarian; 10 µM,96.3% and 89%
same,growth,NCI/ADR-RES ovarian; 75 µM,31%
same,growth,T-47D breast; 10 µM,87.2% and 74.8%
same,growth,T-47D breast; 75 µM,27.3%
same,growth,BT-549 breast; 10 µM,86.7% and 96.5%
same,growth,BT-549 breast; 75 µM,11.7%
same,growth,MDA-MB-435 melanoma; 10 µM,102% and 97.9%
same,growth,MDA-MB-435 melanoma; 75 µM,38.8%
same,growth,SW-620 colon; 10 µM,86.5% and 82.8%
same,growth,SW-620 colon; 75 µM,51.3%
same,growth,MCF7 breast; 10 µM,80.9% and 68.4%
same,growth,MCF7 breast; 75 µM,24.9%
same,growth,HCT-116 colon; 10 µM,84.4% and 87%
same,growth,HCT-116 colon; 75 µM,32.1%
same,growth,HCC-2998 colon; 10 µM,85.1% and 87.7%
same,growth,HCC-2998 colon; 75 µM,6.85% (active)
same,growth,KM12 colon; 10 µM,105% and 98%
same,growth,KM12 colon; 75 µM,65.3%
O=C(O)C1C(C(=O)O)C2(Cl)C(Cl)=C(Cl)C1(Cl)C2(Cl)Cl (stereo unspecified),growth,NCI/ADR-RES ovarian; 10 µM unless noted,111% and 106%
same,growth,T-47D breast; 10 µM unless noted,98.7%
same,growth,BT-549 breast; 10 µM unless noted,104% and 107%
same,growth,MDA-MB-435 melanoma; 10 µM unless noted,100% and 106%
same,growth,SW-620 colon; 10 µM unless noted,98.5% and 101%
same,growth,MCF7 breast; 10 µM unless noted,104% and 96.8%
same,growth,HCT-116 colon; 10 µM unless noted,101% and 107%
same,growth,HCC-2998 colon; 10 µM unless noted,102%
same,growth,KM12 colon; 10 µM unless noted,100% and 105%
